Test results published in PubChem BioAssay (NCI).
About 83,000 compounds went through this panel and 20% of them were active in at least one assay; those are over-represented in the sample as a whole.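 Results are percent growth after 48 hours of single-concentration exposure. 100 means growth as in untreated cells, lower positive values show inhibition; negative values down to -100 show cell death.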 Active and inactive are the calls of the source. Rule for the calls: active = growth percent below 10; inactive = the rest.

Key:
Assay in all cases: NCI-60 one-dose screen, 48 h (100 = growth as untreated, 0 = no growth, -100 = all killed)
Details in all cases: 10 µM unless noted
NCI-H23 lung = test system: NCI-H23 lung
NCI-H226 lung = test system: NCI-H226 lung
NCI-H322M lung = test system: NCI-H322M lung
HOP-62 NSCLC = test system: HOP-62 NSCLC
NCI-H460 lung = test system: NCI-H460 lung
HOP-92 NSCLC = test system: HOP-92 NSCLC
NCI-H522 lung = test system: NCI-H522 lung
A549/ATCC NSCLC = test system: A549/ATCC NSCLC
786-0 renal = test system: 786-0 renal
COLO 205 colon = test system: COLO 205 colon
DU-145 prostate = test system: DU-145 prostate
K-562 leukemia = test system: K-562 leukemia
MALME-3M melanoma = test system: MALME-3M melanoma
MDA-MB-231 breast = test system: MDA-MB-231 breast
SF-268 CNS = test system: SF-268 CNS
SF-295 CNS = test system: SF-295 CNS
SF-539 CNS = test system: SF-539 CNS
UACC-257 melanoma = test system: UACC-257 melanoma
M14 melanoma = test system: M14 melanoma

Measured: growth

CC(=O)Nc1ccc(S(=O)(=O)NC2CCCCC2)cc1
inactive: NCI-H23 lung 99.9% | NCI-H226 lung 86.6% | NCI-H322M lung 96.5% | HOP-62 NSCLC 96.3% | NCI-H460 lung 102% | HOP-92 NSCLC 89.3% | NCI-H522 lung 92% | A549/ATCC NSCLC 93.3% | 786-0 renal 99.8% | COLO 205 colon 103% | DU-145 prostate 113% | K-562 leukemia 100% | MALME-3M melanoma 98.1% | MDA-MB-231 breast 97.3% | SF-268 CNS 104% | SF-295 CNS 96.4% | SF-539 CNS 103% | UACC-257 melanoma 95.8% | M14 melanoma 101%

N/C(=N\N=C\c1cc2ccccc2s1)N/N=C/c1cc2ccccc2s1
active: 786-0 renal 5.55% | M14 melanoma -56.3%
inactive: NCI-H23 lung 103% | NCI-H226 lung 99.5% | NCI-H322M lung 108% | HOP-62 NSCLC 110% | NCI-H460 lung 102% | HOP-92 NSCLC 97% | NCI-H522 lung 91.8% | A549/ATCC NSCLC 106% | COLO 205 colon 112% | DU-145 prostate 115% | K-562 leukemia 97.5% | MALME-3M melanoma 102% | MDA-MB-231 breast 95.4% | SF-268 CNS 102% | SF-295 CNS 103% | SF-539 CNS 101% | UACC-257 melanoma 98.1%

O=C(NCCN1CCOCC1)OCc1nc2nc(Cl)nc(N3CCOCC3)c2[nH]1
inactive: NCI-H23 lung 26.3% | NCI-H226 lung 62.6% | NCI-H322M lung 42.4% | HOP-62 NSCLC 32.5% | HOP-92 NSCLC 54.3% | A549/ATCC NSCLC 68.2% | 786-0 renal 58.1% | COLO 205 colon 110% | MALME-3M melanoma 50% | MDA-MB-231 breast 22.9% | SF-268 CNS 27% | SF-295 CNS 94.6% | UACC-257 melanoma 69.2%
active: NCI-H460 lung 9.27% | NCI-H522 lung -29.8% | DU-145 prostate 8.23% | K-562 leukemia 6.62% | SF-539 CNS -15.8% | M14 melanoma 9.49%

COc1ccc2c(c1)OC1=C(C(=O)OC1)C2c1cc(OC)c(OC)c(OC)c1 (configuration not stated)
active: NCI-H460 lung 5.28% | NCI-H522 lung -32.5% | COLO 205 colon 1.87% | DU-145 prostate 6.88% | SF-295 CNS 8.32% | SF-539 CNS 0.966%
inactive: NCI-H23 lung 31.8% | NCI-H226 lung 26.8% | NCI-H322M lung 52.6% | HOP-62 NSCLC 33.2% | HOP-92 NSCLC 74.8% | A549/ATCC NSCLC 20.7% | 786-0 renal 36.8% | K-562 leukemia 14.1% | MALME-3M melanoma 61.1% | MDA-MB-231 breast 42.7% | SF-268 CNS 32% | UACC-257 melanoma 39.6% | M14 melanoma 10.2%

Cc1nc2sc(C(=O)Nc3cccc(Br)c3)c(N)c2cc1C(=O)c1ccc(C(F)(F)F)cc1
inactive: NCI-H23 lung 75.1% | NCI-H226 lung 92% | NCI-H322M lung 65.7% | HOP-62 NSCLC 60.6% | NCI-H460 lung 63.7% | HOP-92 NSCLC 80% | NCI-H522 lung 84.7% | A549/ATCC NSCLC 74.7% | 786-0 renal 86.4% | COLO 205 colon 86.7% | DU-145 prostate 69.3% | K-562 leukemia 84.2% | MALME-3M melanoma 81% | MDA-MB-231 breast 63.8% | SF-268 CNS 79.4% | SF-295 CNS 67.7% | SF-539 CNS 56.5% | UACC-257 melanoma 95.2% | M14 melanoma 69.2%

Cc1ccccc1C(c1ccccc1)c1ccccc1C
inactive: NCI-H23 lung 94.4% | NCI-H226 lung 22.1% | NCI-H322M lung 90.9% | HOP-62 NSCLC 69.5% | NCI-H460 lung 101% | HOP-92 NSCLC 79.7% | NCI-H522 lung 77.1% | A549/ATCC NSCLC 73.6% | 786-0 renal 98.8% | COLO 205 colon 105% | DU-145 prostate 117% | K-562 leukemia 105% | MALME-3M melanoma 109% | MDA-MB-231 breast 104% | SF-268 CNS 99.7% | SF-295 CNS 97.7% | SF-539 CNS 106% | UACC-257 melanoma 71.3% | M14 melanoma 80.3%

Cc1ccc(C2CC(c3cccc(Nc4ccncc4)c3)=NN2c2cc(Cl)cc(Cl)c2)cc1 (configuration not stated)
active: NCI-H460 lung -73.4% | A549/ATCC NSCLC 4.87% | COLO 205 colon -43.1% | K-562 leukemia 1.45% | MALME-3M melanoma 1.81% | SF-295 CNS -6.71% | M14 melanoma 2.02%
inactive: NCI-H23 lung 61.1% | NCI-H226 lung 86.3% | NCI-H322M lung 73.7% | HOP-62 NSCLC 40.5% | HOP-92 NSCLC 57.7% | NCI-H522 lung 21% | 786-0 renal 51% | DU-145 prostate 30.8% | MDA-MB-231 breast 40.9% | SF-268 CNS 82.8% | SF-539 CNS 78.1% | UACC-257 melanoma 76.2%

CC(=O)O[C@H]1CC[C@@]2(C)[C@@H](CC[C@@H]3[C@@H]2CC[C@@]2(C)[C@H]3CC[C@]2(O)C(C)=O)C1
inactive: NCI-H23 lung 101% | NCI-H226 lung 89.8% | NCI-H322M lung 91.9% | HOP-62 NSCLC 95.3% | NCI-H460 lung 105% | HOP-92 NSCLC 101% | NCI-H522 lung 96.8% | A549/ATCC NSCLC 92.1% | 786-0 renal 98.1% | COLO 205 colon 107% | DU-145 prostate 115% | K-562 leukemia 100% | MALME-3M melanoma 99.5% | MDA-MB-231 breast 100% | SF-268 CNS 106% | SF-295 CNS 94.4% | SF-539 CNS 100% | UACC-257 melanoma 109% | M14 melanoma 99.3%
